Source: PubChem BioAssay (NCATS)
Inconclusive results are not listed. Entries that show only a call come without a potency. A number with no mark means an inactive call. Active and inactive are the calls of the source. The call rests on the fitted dose curve; in most records, active means well fitted activation curve with a large enough effect; inconclusive means small, poorly fitted or top-dose-only effect; inactive means flat fitted curve, though single readings scatter.

Test: Primary redox qHTS assay for identification of artifact compounds. (AID 1845223)
Details: Amplex Red/HRP redox cycling with DTT, fluorescence; series mostly up to 53.8 µM
Source text: PI: Alexander Tropsha Ph.D.
UNC Eshelman School of Pharmacy
University of North Carolina, Chapel Hill, North Carolina
Hits from high-throughput screening (HTS) of chemical libraries are often false positives due to their interference with the assay detection technology. In response to this problem, we generated the largest publicly available library of chemical liabilities and developed a free webtool to predict HTS artifacts, both of which are described herein. More specifically, we generated, curated, and integrated HTS datasets for thiol reactivity, redox activity, and luciferase (firefly and nano) activity. Using these curated datasets, we developed and validated several Quantitative Structure-Interference Relationship (QSIR) models to predict nuisance behavior. […] These models were employed for virtual profiling of the National Center for Advancing Translational Science's (NCATS) in-house library, and 256 compounds for each assay were selected for the experimental validation of nuisance behavior. The BA for these external predictions ranged from 58 to 78% for compounds within the applicability domains of the models. […] The models developed in this study, along with aggregation models previously developed by our group (SCAM Detective) were implemented in "Liability Predictor," an online tool which may be used as part of chemical library design or for triaging HTS hits. Both the models and the curated datasets are publicly available at https://liability.mml.unc.edu/.
SEQUENCE No. (e.g., 1, 2, 3, etc.); […] (e.g., Cells, Incubation, Reagent, etc.); VALUE; DESCRIPTION.
1; Reagent; 3 uL; Amplex Red and HRP mixture.
2; Compounds and control; 16 nL; Kalypsis pin tool (Wako USA) equipped with a 1536-well pin head. […]
6; Detection; Fluorescence, ViewLux microplate reader, 525 nm excitation, 598 nm emission.
NOTES (numbers refer to Sequence numbers above)
1. 3 uL of a mixture containing Amplex Red (25 uM final concentration) and horseradish peroxidase (HRP; 250 mU/mL final concentration) in assay buffer (HBSS) was dispensed into all wells of a 1536-well assay plate (solid-bottom black plate; Greiner Bio One, Monroe, NC).
2. A Wako Pin-tool (Wako Automation, Richmond, VA) was used to transfer 16 nL of compounds (consisting of 7-plates in qHTS format, final concentration range 18.3 nM to 114 uM) or control DA3003 (final concentration range 1.22 nM to 40 uM).
3. 15 min. incubation at room temperature protected from light.
4. 1 uL of DTT (prepared fresh; final concentration 250 uM) was dispensed for a final assay volume of 4 uL.
5. Plates were centrifuged (121xg, 15 seconds) and incubated for 30 minutes at room temperature protected from light.
6. Samples were read for fluorescence (Ex/Em = 525(20)/598(25) nm) on a ViewLux CCD imager (PerkinElmer). Data were normalized to DMSO (0% activity) and DA3003 (10 uM final concentration; 100% activity) and the resulting percent inhibition data were fitted to a 4-parameter Hill equation using NCATS in-house software.
Potency means the concentration at half of the fitted maximal effect.

| Structure (SMILES) | Potency | redox activity (% of DA3003) |
| --- | --- | --- |
| COc1cc(N(C)CCN(C)C)c(N)cc1Nc1nccc(-c2cn(C)c3ccccc23)n1 | inactive |  |
| Cc1cnn(-c2ccccc2)c1NC(=O)COCc1ccccc1 | inactive |  |
| CC(C)(O)/C=C/C(=O)[C@](C)(O)[C@H]1[C@H](O)C[C@@]2(C)[C@@H]3CC=C4[C@@H](C[C@H](O[C@@H]5O[C@H](CO)[C@@H](O)[C@H](O)[C@H]5O)C(=O)C4(C)C)[C@]3(C)C(=O)C[C@]12C | inactive |  |
| O=C(NC[C@H](O)CN1CCc2ccccc2C1)c1ccnc(NC2CCC2)c1 | inactive |  |
| Cc1ccc(C(=O)Nc2ccc(CN3CCN(C)CC3)c(C(F)(F)F)c2)cc1C#Cc1cnc2[nH]ncc2c1 | inactive |  |
| COCCNCc1ccc(-c2cc3nccc(Oc4ccc(NC(=O)C5(C(=O)Nc6ccc(F)cc6)CC5)cc4F)c3s2)nc1 | inactive |  |
| Cc1cn2cc(C(=O)N(C)CCO)cc(NC3CCOc4cccc(C)c43)c2n1 (stereo not given) | inactive |  |
| CCOC(=O)N1CCC(N2CCC[C@@H](NC(=O)c3ccccc3C)C2)CC1 | inactive |  |
| CN(C)CCOc1cc(NS(=O)(=O)c2c(Cl)cc(C(F)(F)F)cc2Cl)ccc1Cl | inactive |  |
| Cc1cc(NC(=O)NCCN2CCC(O)(Cc3ccccc3)CC2)c2ccccc2n1 | inactive |  |
| Cc1nc(C#Cc2ccnc(Cl)c2)c(C)n1-c1ccc(F)cc1 | inactive |  |
| C/C=C(\C)C(=O)OC1C=C(C)CC(OC(=O)c2ccc(O)cc2)C2C1(C)CCC2(O)C(C)C (stereo not given) | inactive |  |
| Fc1ccc(CN2CCC(Nc3ccc(C(F)(F)F)nn3)CC2)cc1F | inactive |  |
| C=C1CC[C@@H](O)[C@]2(C)C[C@H]3OC(=O)C(=C)[C@H]3CC12 (stereo not given in full) | inactive |  |
| Cn1ncc(Cl)c1-c1cc(C(=O)N[C@H](CN)Cc2ccc(F)c(F)c2)oc1Cl | inactive |  |
| CNc1cccc(CCOc2ccc3c(c2)CN(CC(F)(F)F)C(=O)[C@H](CC(=O)O)C3)n1 | inactive |  |
| C=C1CC[C@@H]2[C@](C)(CO)[C@H](O)CC[C@@]2(C)[C@@H]1C/C=C1/C(=O)OCC1O (stereo not given in full) | inactive |  |
| COc1cc(/C=N\NC(=O)c2ccc3c(c2)OCO3)ccc1OCc1ccccc1 | inactive |  |
| COC1CCN(C(=O)c2cc(Cc3n[nH]c(=O)c4ccccc34)ccc2F)CC1 | inactive |  |
| COc1cccc(-c2cc(F)ccc2C2Cc3nc(N)nc(C)c3C(=O)N2)n1 (stereo not given) | inactive |  |

| Structure (SMILES) | Potency | redox activity (% of DA3003) |
| --- | --- | --- |
| COc1ccc(C2Oc3c(OC)cc(CCCO)cc3C2COC2OC(CO)C(O)C(O)C2O)cc1OC (stereo not given) | inactive |  |
| N#CSc1cc(SC#N)c(N)nc1N | 5.05 µM (active) |  |
| O=C(Nc1ccc(N2C(=O)[C@@H]3[C@H](C2=O)[C@@H]2C=C[C@H]3C2)c(Cl)c1)c1ccccn1 | inactive |  |
| Nc1nc(NC2CC2)cc(-c2cccc(Cl)c2Cl)n1 | inactive |  |
| CCC(C)C(=O)OC1C(C)C2(O)C(C=C(CO)CC3(O)C(=O)C(C)=CC32)C2C(C)(C)C12OC(=O)C(C)C (stereo not given) | inactive |  |
| O=C1c2ccc(Nc3ccc(F)cc3F)cc2CCc2ccc(OCC(O)CO)cc21 (stereo not given) | inactive |  |
| CCO[C@H]1CN(C2CCC(O)(c3ccc4c(c3)OCO4)CC2)C[C@@H]1NC(=O)CNC(=O)c1cccc(C(F)(F)F)c1 (stereo not given in full) | inactive |  |
| COC1=CC(=O)C[C@@H](C)[C@@]12Oc1c(Cl)c(OC)cc(OC)c1C2=O | inactive |  |
| COc1ccc(S(=O)(=O)N2CCC[C@H]2C(=O)Nc2cc(C)cc(C)c2)cc1 | inactive |  |
| C1=Cc2ccccc2C(=C2CCN(CCCCc3nn[nH]n3)CC2)c2ccccc21 | inactive |  |
| O=C(NC[C@H]1CN(c2ccc(N3CCOCC3=O)cc2)C(=O)O1)c1ccc(Cl)s1 | inactive |  |
| COc1ccc2nc(-c3cc(OC)c(OC)c(OC)c3)cc(C(=O)NCC(=O)Nc3ccc(C(C)=O)cc3)c2c1 | inactive |  |
| OC[C@H]1O[C@@H](OC/C=C/c2ccc(O)cc2)[C@H](O)[C@@H](O)[C@@H]1O | inactive |  |
| Nc1nc2c(c(N3CC[C@@H](N)C3)n1)CCCc1ccccc1-2 | inactive |  |
| CCn1c(=O)n([C@H]2CCCN(c3nccc(-c4cc5ccccc5o4)n3)C2)c2ccccc21 | inactive |  |
| O=S(=O)(c1ccccc1)N(CC(F)(F)F)c1ccc(C(O)(C(F)(F)F)C(F)(F)F)cc1 | inactive |  |
| O=C(NCc1ccccc1)c1ccc2c(=O)n(-c3cccc(C(F)(F)F)c3)c(=S)[nH]c2c1 | inactive |  |
| C[C@H]1CC[C@@]2(OC1)O[C@H]1CC3[C@@H]4CC[C@@H]5C[C@@H](O[C@@H]6O[C@H](CO)[C@@H](O[C@@H]7O[C@H](CO[C@@H]8OC[C@@H](O)[C@H](O)[C@H]8O)[C@@H](O[C@@H]8O[C@H](CO)[C@H](O)[C@H](O)[C@H]8O)[C@H](O)[C@H]7O)[C@H](O)[C@H]6O)CC[C@]5(C)C4CC[C@]3(C)[C@H]1[C@@H]2C (stereo not given in full) |  | 17.1% [at 11.5 µM] |
| CCC(C)C(=O)OC12C(OC(C)=O)C(C)C3(O)C(C=C(CO)CC4(O)C(=O)C(C)=CC43)C1C2(C)C (stereo not given) | inactive |  |
| CN1c2c(nc(N)[nH]c2=O)NC[C@@H]1CNc1ccc(C(=O)N[C@@H](CCC(=O)O)C(=O)O)cc1 | inactive |  |
